Results as given in PubChem BioAssay (Tox21).
Records with an inconclusive call do not appear. A call without a number means that no potency is given here. The source made the active and inactive calls. Calls follow the shape of the dose curve; as a rule, active = well fitted curve in the direction sought with a large enough effect in the repeat runs; inconclusive = weak or mixed curves; inactive = no such curve, though single readings can be large; an effect the other way counts as inactive or inconclusive. Starred links: 1 amine or outer side, 2 acyl side, 3 side chain; linkers in the order of their positions; H or OH if unused. Positions of bridges follow the written chain, without caps; N, C: chain ends. Non-standard residues stand in square brackets, D forms with d. Residues, ends and D or L forms follow the SMILES beside them. *: point of attachment. X5 = NC1=N[C@@H]([C@H](N[*:1])C(=O)[*:2])C[C@H](O)N1; ΔAla(Z-3-ureido) = NC(=O)N/C=C(\N)C(=O)O; β3hOrn = NCCC[C@H](N)CC(=O)*; Dap = NC[C@H](N)C(=O)O

What was measured:
[1] = qHTS assay to test for compound auto fluorescence at 535 nm (green) in HEK293 cells (AID 720680)
[2] = qHTS assay to test for compound auto fluorescence at 460 nm (blue) in HEK293 cell free culture (AID 720681)
Outline: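 Blue fluorescence (Ex 405/Em 460 nm, triamterene-equivalent) was read immediately after pin transfer of compound or DMSO into medium (DMEM, 10% FBS) without cells.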

[3] = qHTS assay to test for compound auto fluorescence at 535 nm (green) in HEK293 cell free culture (AID 720682)
Outline: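 No cells present: wells hold DMEM supplemented with 10% FBS, into which compound or vehicle is pinned. Green emission is then recorded (485 nm excitation, 535 nm emission) and scaled to fluorescein.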

[4] = qHTS assay to test for compound auto fluorescence at 590 nm (red) in HEK293 cell free culture (AID 720683)
Outline: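 Red-channel autofluorescence of compounds in culture medium (DMEM, 10% FBS), no cells, measured at 540/590 nm. Rose Bengal sodium is the reference fluorophore for equivalence.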

[5] = qHTS assay to test for compound auto fluorescence at 590 nm (red) in HepG2 cell free culture (AID 720684)
Outline: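 Cell-free; medium MEM + 10% FBS; compound or DMSO added by pintool; read Ex 540/Em 590 nm; Rose Bengal sodium as red reference fluorophore.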

[6] = qHTS assay to test for compound auto fluorescence at 460 nm (blue) in HepG2 cell free culture (AID 720685)
Outline: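 Cell-free plates of MEM plus 10% FBS received 23 nL compound or DMSO vehicle; blue-channel (405/460 nm) intensity scored against triamterene as reference fluorophore.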

[7] = qHTS assay to test for compound auto fluorescence at 535 nm (green) in HepG2 cell free culture (AID 720686)
[8] = qHTS assay to test for compound auto fluorescence at 460 nm (blue) in HepG2 cells (AID 720687)
Outline: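 Blue-channel autofluorescence (Ex/Em 405/460 nm, triamterene-equivalent) was measured after 1 hr compound exposure at 37 C, 5% CO2. Cells were HepG2, plated overnight at 37 C in MEM plus 10% FBS.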

[9] = qHTS assay to identify small molecule antagonists of the glucocorticoid receptor (GR) signaling pathway - cell viability counter screen (AID 720693); also: nearly all actives have a fitted effect of over 55% in size; also: potency is read from the fitted curve at half-maximal effect
[10] = qHTS assay for identifying genotoxic compounds that show differential cytotoxicity against isogenic chicken DT40 cell lines with known DNA damage response pathways - wild type cell line (AID 743012); also: nearly all actives have a fitted effect of over 60% in size; also: potency is read from the fitted curve at half-maximal effect
Outline: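 Luminescent ATP viability signal (CellTiter-Glo, 30 min RT) recorded after wild type DT40 cells were incubated with compounds for 40 h at 37 C/5% CO2.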

[11] = qHTS assay for identifying genotoxic compounds that show differential cytotoxicity against isogenic chicken DT40 cell lines with known DNA damage response pathways - Rev3 mutant cell line (AID 743014); also: nearly all actives have a fitted effect of over 55% in size; also: potency is read from the fitted curve at half-maximal effect
[12] = qHTS assay for identifying genotoxic compounds that show differential cytotoxicity against isogenic chicken DT40 cell lines with known DNA damage response pathways - Rad54/Ku70 mutant cell line (AID 743015); also: nearly all actives have a fitted effect of over 60% in size; also: potency is read from the fitted curve at half-maximal effect
[13] = qHTS assay to identify small molecule antagonists of the androgen receptor (AR) signaling pathway - cell viability counter screen (AID 743033; also: nearly all actives have a fitted effect of over 45% in size)
[14] = qHTS assay to identify small molecule antagonists of the androgen receptor (AR) signaling pathway using the MDA cell line - cell viability counter screen (AID 743041; also: nearly all actives have a fitted effect of over 45% in size)
Outline: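 Viability read by CellTiter-Fluor fluorescence in the same wells as the antagonist screen, added after 15.5 h of a 16 h, 37C exposure. Human breast carcinoma MDA-kb2 AR-luc cells, compounds co-dosed with agonist R1881.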

[15] = biological target: Androgen receptor (Homo sapiens) (UniProt P10275); experiment: qHTS assay to identify small molecule agonists of the androgen receptor (AR) signaling pathway using the MDA cell line (AID 743040; also: nearly all actives have a fitted effect of over 20% in size)
Androgen receptor (Homo sapiens), sequence (P10275 whole entry, looked up): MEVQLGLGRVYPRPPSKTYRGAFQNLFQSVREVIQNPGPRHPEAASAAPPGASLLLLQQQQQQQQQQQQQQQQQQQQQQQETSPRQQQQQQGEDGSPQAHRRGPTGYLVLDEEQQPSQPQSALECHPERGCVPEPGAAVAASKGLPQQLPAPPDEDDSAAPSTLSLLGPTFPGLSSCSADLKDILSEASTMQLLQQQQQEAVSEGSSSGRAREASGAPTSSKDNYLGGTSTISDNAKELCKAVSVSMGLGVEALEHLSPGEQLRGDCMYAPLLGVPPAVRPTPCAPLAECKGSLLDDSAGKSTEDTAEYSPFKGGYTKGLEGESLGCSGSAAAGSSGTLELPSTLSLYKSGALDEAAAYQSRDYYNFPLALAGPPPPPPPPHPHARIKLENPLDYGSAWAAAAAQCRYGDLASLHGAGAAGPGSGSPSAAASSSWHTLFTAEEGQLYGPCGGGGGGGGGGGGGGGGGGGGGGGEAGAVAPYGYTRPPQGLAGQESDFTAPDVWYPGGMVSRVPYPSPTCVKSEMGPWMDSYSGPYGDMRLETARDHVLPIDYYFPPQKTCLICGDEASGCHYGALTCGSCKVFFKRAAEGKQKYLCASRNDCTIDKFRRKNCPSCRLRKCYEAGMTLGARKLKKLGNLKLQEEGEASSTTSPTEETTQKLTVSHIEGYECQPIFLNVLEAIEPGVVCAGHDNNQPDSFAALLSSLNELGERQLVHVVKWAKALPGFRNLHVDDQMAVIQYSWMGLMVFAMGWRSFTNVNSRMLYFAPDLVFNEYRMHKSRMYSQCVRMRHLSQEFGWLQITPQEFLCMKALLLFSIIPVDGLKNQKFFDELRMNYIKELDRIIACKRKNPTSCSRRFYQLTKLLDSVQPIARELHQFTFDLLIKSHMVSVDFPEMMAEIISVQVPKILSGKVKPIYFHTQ
Outline: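 Luciferase agonist assay: 16 h compound exposure at 37C without CO2 in MDA-kb2 AR-luc cells, whose MMTV promoter responds to both AR and GR. Luminescence measured after 30 min room-temperature incubation with ONE-Glo.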

[16] = biological target: Androgen receptor (Homo sapiens) (UniProt P10275); experiment: qHTS assay to identify small molecule antagonists of the androgen receptor (AR) signaling pathway using the MDA cell line (AID 743042; also: potency is read from the fitted curve at half-maximal effect; nearly all actives have a fitted effect of over 55% in size)
Outline: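 Antagonist mode: compounds plus R1881 agonist added to MDA-kb2 AR-luc cells, incubated 16 h at 37C. Luciferase reporter luminescence quantified, with multiplexed CellTiter-Fluor readout for cell viability.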

Structure (SMILES): NCCC[C@H](N)CC(=O)N[C@H]1CNC(=O)[C@H]([C@H]2C[C@H](O)NC(N)=N2)NC(=O)/C(=C/NC(N)=O)NC(=O)[C@H](CO)NC(=O)[C@H](CO)NC1=O (β3hOrn-[Dap]SS[ΔAla(Z-3-ureido)][X5]; lactam 1-C)
- Potency [1]: inactive
- Potency [2]: inactive
- Potency [3]: inactive
- Potency [4]: inactive
- Potency [5]: inactive
- outcome [6]: inactive
- Potency [7]: inactive
- outcome [8]: inactive
- Potency [9]: inactive
- Potency [10]: inactive
- Potency [11]: inactive
- Potency [12]: inactive
- Potency [13]: inactive
- Potency [14]: inactive

Structure (SMILES): Cc1cccc(Nc2ncccc2C(=O)O)c1C
- Potency [1]: inactive
- Potency [2]: inactive
- Potency [3]: inactive
- Potency [4]: inactive
- Potency [5]: inactive
- outcome [6]: inactive
- Potency [7]: inactive
- outcome [8]: inactive
- Potency [9]: inactive
- Potency [10]: inactive
- Potency [11]: inactive
- Potency [12]: inactive
- Potency [13]: inactive
- Potency [14]: inactive

Structure (SMILES): CCCCC/C=C\C/C=C\C/C=C\CCCCC(=O)O
- Potency [1]: inactive
- Potency [2]: inactive
- Potency [3]: inactive
- Potency [4]: inactive
- Potency [5]: inactive
- outcome [6]: inactive
- Potency [7]: inactive
- outcome [8]: inactive
- Potency [9]: inactive
- Potency [10]: inactive
- Potency [11]: inactive
- Potency [12]: inactive
- Potency [13]: inactive
- Potency [14]: inactive

Structure (SMILES): CC(C(=O)O)c1ccc(C2CCCCC2)c2ccccc12 (centres undefined)
- Potency [1]: inactive
- Potency [2]: inactive
- Potency [3]: inactive
- Potency [4]: inactive
- Potency [5]: inactive
- outcome [6]: inactive
- Potency [7]: inactive
- outcome [8]: inactive
- Potency [9]: inactive
- Potency [10]: inactive
- Potency [11]: inactive
- Potency [12]: inactive
- Potency [13]: inactive
- Potency [14]: inactive

Structure (SMILES): C/C=C(/CC[C@@H](C)[C@H]1CC[C@H]2C3=CC[C@H]4[C@H](C)[C@@H](O)CC[C@]4(C)[C@H]3CC[C@]12C)C(C)C
- Potency [1]: inactive
- Potency [2]: inactive
- Potency [3]: inactive
- Potency [4]: inactive
- Potency [5]: inactive
- outcome [6]: inactive
- Potency [7]: inactive
- outcome [8]: inactive
- Potency [9]: inactive
- Potency [10]: inactive
- Potency [11]: inactive
- Potency [12]: inactive
- Potency [13]: inactive
- Potency [14]: inactive

Structure (SMILES): COc1cc(-c2ccc(-[n+]3nc(-c4ccccc4)nn3-c3ccc([N+](=O)[O-])cc3)c(OC)c2)ccc1-[n+]1nc(-c2ccccc2)nn1-c1ccc([N+](=O)[O-])cc1
- Potency [1]: inactive
- Potency [2]: inactive
- Potency [3]: inactive
- Potency [4]: inactive
- Potency [5]: inactive
- outcome [6]: inactive
- Potency [7]: inactive
- outcome [8]: inactive
- Potency [9]: 19 µM (active)
- Potency [10]: 5.96 µM (active)
- Potency [11]: 7.5 µM (active)
- Potency [12]: 5.31 µM (active)
- Potency [15]: inactive
- Potency [16]: 29.8 µM (active)
